According to PubChem BioAssay AID1688 (National Center for Advancing Translational Sciences (NCATS), 2009):
The campaign covered roughly 220,000 compounds. About 2,400 (1.1%) were called active. Roughly 7% stayed inconclusive and do not appear here. Many of the other results were omitted from the sample, so actives are more common in it than they were. A number with no mark means an inactive call. Calls come from the whole dose curve; as a rule, active = well fitted inhibition curve with a large enough effect; inconclusive = small, poorly fitted or top-dose-only effect, or effect the other way; inactive = no such curve, though single readings can be large or run the other way.

test: qHTS Multiplex Assay to Identify Dual Action Probes in a Cell Model of Huntington: Aggregate Formation (GFP); settings: PC12 HttQ103-GFP aggregates, Acumen cytometry, 40 h; series mostly up to 9.22 µM; activity change, negative = inhibition: at the top concentration; note: nearly all actives have a fitted effect of over 60% in size
Text: NIH Chemical Genomics Center [NCGC]
NIH Molecular Libraries Probe Production centers Network [MLPCN]
Assay Submitter (PI): Wei Zheng
Huntington's disease is a neurodegenerative disorder caused by a trinucleotide repeat expansion in Exon 1 of the Huntingtin gene. The CAG trinucleotide encodes glutamine and polyglutamine expansions cause cell death in selective areas of the brain. Huntington polyglutamine repeats have the tendency to form aggregates which are observable in later stages of the disease. The exact nature of the aggregates, whether toxic, protective, or insignificant, is unclear.
A stable PC12 cell line containing a gene fusion of Exon 1 of the Huntingtin gene linked to GFP under the control of the inducible ecdysone promoter were used as the cell-based model of Huntington Disease for high throughput screening. Exon 1 of the Huntingtin gene contained an expansion of 103 polyglutamines (Q103) which, when expressed, caused cell death and distinct, bright GFP aggregates. The amount of cell death and the size and intensity of GFP aggregates increased over time and induction level. The cell death were quantified with a measurement of ATP content in the cells. A maximal 40-50% of cell death was observed when the Huntington gene was induced in this cell line.
We optimized this assay in a homogeneous 1536 well format. A quantitative high throughput screen (qHTS) was conducted on the PC12 cells which were induced to express the toxic fusion construct. Small molecules which reduced aggregate formation were identified bu using a laser scanning cytometer calibrated to detect the aggregates in cell lysates.
PC12 cells stably containing a construct with an ecdysone inducible promoter expressing GFP fused to the exon 1 of HTTQ103 (Huntington protein which containing a 103 ployglutamine expansion) were used.
NCGC Assay Protocol Summary:
Sequence, Parameter, Description
1, Reagent, 5 uL 1500 cells/well 1536 TC treated White clear bottom plate
2, Compound, 23 nL Tebufenozide inducer (100 nM final) to all columns
3, Compound, 23 nL 40 uM to 0.5 nM Libraries
5, Reagent, 5 ul ATPLite cell death assay reagent
6, Detector, Aggregate quantitation by Acumen Explorer
Media consisted of phenol red free DMEM + 5% equine serum (Hyclone # SH30072.03 ), 5% supplemented Bovine Calf Serum (Hyclone # SH30074.03 ), 1x pen/strep, no G418
Acumen Explorer was used to quantitate GFP aggregates using the following criteria: […] laser excitation, 500-530 nm emission, the PMT was set at a voltage of 450 volts, and objects ranging in size of […] in size having a signal of 6 STDEV above background were collected.
Control columns: 1 = DMSO, 2= 2 uM teb dilns (1:1), 4 = 100 nM Teb inducer. Sample columns received 100 nM Teb.
% is set by controls: 0 for no effect and ±100 for the full control effect.

In the case of `O=c1c([N+](=O)[O-])cccn1Cc1ccc(F)cc1Cl`, the Potency is reported as 10 µM (active).
In the case of `CC(=O)Nc1ccc(C(=O)/C=C/c2ccc[nH]2)cc1`, the Potency is reported as 11.2 µM (active).
In the case of `O=C(Nc1ccncc1)c1c(F)cccc1F`, the Potency is reported as 12.6 µM (active).
With `CCOC(=O)c1c(C)[nH]c2c1-c1ccccc1C(=O)C2=O` the Potency was 5.01 µM (active).
In the case of `O=C(Cc1ccc(Cl)c(Cl)c1)Nc1ccc(SC(F)F)cc1`, the Potency is reported as 12.6 µM (active).
In the case of `CCOC(=O)C1=C(c2ccc(OC)cc2)C(=O)c2ccccc2C1=O`, the Potency is reported as 11.2 µM (active).
With `c1ccc(Nc2nc(N3CCOCC3)c3ccccc3n2)cc1` the Potency was 12.6 µM (active).
In the case of `N#Cc1ccc(C(=O)Nc2nc(-c3cccs3)c(C(=O)C(F)(F)F)s2)cc1`, the Potency is reported as 2.82 µM (active).
In the case of `O=C(CCCO)N/N=C/c1cc(Br)ccc1O`, the Potency is reported as 7.94 µM (active).
In the case of `COc1ccc(-n2c(C)cc(C(=O)CSc3nnc(-c4cccs4)o3)c2C)cc1`, the Potency is reported as 7.94 µM (active).
With `Cc1nc(CNS(=O)(=O)c2ccc(Oc3ccccc3)cc2)cs1` the Potency was 10 µM (active).
In the case of `COC(=O)C(C)Sc1nc2c(c(=O)n(C)c(=O)n2C)n1Cc1cccc(C)c1` (stereo unspecified), the Potency is reported as 28.2 µM (active).
For `CCCCNc1nc2c(c(=O)n(C)c(=O)n2C)n1Cc1cccc(OC)c1`, the Potency was 7.08 µM (active).

Going from `O=C(NCC1CCCO1)c1ccccc1-c1nc(-c2ccccc2Cl)no1` (stereo unspecified) to `c1ccc(-c2nnc(N3CCOCC3)c3ccccc23)cc1`, the “activity change, negative = inhibition” value falls from 0.943% to -30.7%.

Going from `CC(=O)Nc1ccc(/C=C/C(=O)c2ccccc2)cc1` to `CC(=O)NC(CC(=O)Nc1nccs1)c1ccccc1` (stereo unspecified), the “activity change, negative = inhibition” value rises from -17.7% to 1.89%.

Going from `Cn1c(=O)c(=O)n(C)c2cc(S(=O)(=O)NCCN3CCN(c4ccccc4F)CC3)ccc21` to `COc1cccc(Nc2nnc(SCC(=O)N3CC(=O)Nc4ccccc43)s2)c1`, the “activity change, negative = inhibition” value falls from -1.75% to -23.2%.

First: COC(=O)CNc1nc(Cl)nc(N2CCC(C)CC2)n1
Second: Nc1nnc(SCC(=O)NC2CCCc3ccccc32)s1 (stereo unspecified)
The “activity change, negative = inhibition” value of the first is higher: 3.06% for the first, -2.41% for the second.

Compared with `N#Cc1c(C(F)(F)F)cc(-c2cccs2)nc1N1CCCCC1`, `O=C(Nc1ccccc1C(F)(F)F)N1CCCC1c1cccnc1` (stereo unspecified) is higher in “activity change, negative = inhibition” value: -10.4% for the first, 3.58% for the second.

Going from `O=C(CCl)Nc1ccc(Sc2ccc(NC(=O)CCl)cc2)cc1` to `COc1ccc(CC(=O)NCC(=O)N/N=C/c2cc(Br)ccc2OC)cc1`, the “activity change, negative = inhibition” value falls from 21.2% to 9.05%.

Compared with `O=C(NNC(=O)c1cnccc1C(F)(F)F)c1ccc(Cl)cc1`, `Clc1ccc(CSc2nnc3c(n2)[nH]c2ccccc23)cc1` is higher in “activity change, negative = inhibition” value: -21.6% for the first, -6.63% for the second.

First: CCOC(=O)c1c(-c2ccc(C)cc2)csc1/N=C(\C)C1=C(O)c2ccccc2C1=O
Second: CN(c1ccc(OCC(=O)NC2=NCCS2)cc1)S(=O)(=O)c1ccc(F)cc1
The “activity change, negative = inhibition” value of the first is higher: 0.394% for the first, -8.7% for the second.

First: CC(CNS(=O)(=O)c1ccc(Br)cc1)CN(C)C (stereo unspecified)
Second: CN(C)C(=O)c1coc2nc3ccccc3nc12
The “activity change, negative = inhibition” value of the first is lower: -16.9% for the first, 8.88% for the second.

First: Cc1ccc(CSc2nnc(-c3cnccn3)n2C)cc1
Second: Nn1c(SCc2ccccc2)nnc1C1CCCCC1
The “activity change, negative = inhibition” value of the first is lower: -6.59% for the first, 8.02% for the second.

Compared with `COc1ccc(Cl)cc1CSc1ncn[nH]1`, `CSC1=NC2(C)CCCCC2C12C=CC(=O)C=C2` (stereo unspecified) is higher in “activity change, negative = inhibition” value: -11.8% for the first, 7.52% for the second.

In the case of `C/C=N/N(c1ccccc1)c1ccccc1`, the “activity change, negative = inhibition” value is reported as 13.7%.

Going from `CCCC(=O)Nc1ccc(C(=O)N/N=C/c2ccc[nH]2)cc1` to `CC(=O)c1sc(NC(=O)c2ccc(C)cc2)nc1C`, the “activity change, negative = inhibition” value rises from -1.27% [at 46.1 µM] to 8.67% [at 46.1 µM].

First: COc1cccc(OC)c1C(=O)Nc1ccc(Cc2ccncc2)cc1
Second: CSc1nc2ccc(NC(=O)c3c(F)cccc3F)cc2s1
The “activity change, negative = inhibition” value of the first is higher: 9.12% [at 46.1 µM] for the first, -18.4% [at 46.1 µM] for the second.

Compared with `CCOC(=O)c1cc2n(c1N)-c1ccccc1C2=O`, `Cc1[nH]c2ccccc2c1C(=O)COC(=O)C(C)C` is higher in “activity change, negative = inhibition” value: -8.66% [at 46.1 µM] for the first, 3.18% [at 46.1 µM] for the second.

First: O=C(Cc1ccc2c(c1)CCCC2)Nc1ccccc1Cl
Second: CN1CCN(c2nc(Nc3ccc(O)cc3)nc3ccccc23)CC1
The “activity change, negative = inhibition” value of the first is lower: -12.7% [at 46.1 µM] for the first, -3.21% [at 46.1 µM] for the second.

Compared with `CCCCC(C(=O)OCC(=O)c1ccc(OC)cc1)N1C(=O)c2ccccc2C1=O` (stereo unspecified), `CCCCNc1nc2c(c(=O)[nH]c(=O)n2C)n1CCOc1ccccc1` is higher in “activity change, negative = inhibition” value: -15.5% [at 46.1 µM] for the first, 15.4% [at 46.1 µM] for the second.

Going from `Cc1ccc(C(=O)Nc2nnc(-c3cccs3)s2)cc1C` to `COc1ccc(OC)c(C(=O)CSc2nnc(-c3cccs3)o2)c1`, the “activity change, negative = inhibition” value falls from 0.134% [at 46.1 µM] to -1.52% [at 46.1 µM].

First: Oc1ccc(Br)cc1C=Nc1ccc2[nH]ncc2c1
Second: COc1ccc(-c2nnc(SCC(=O)c3cccs3)o2)c(OC)c1
The “activity change, negative = inhibition” value of the first is lower: -6.74% [at 46.1 µM] for the first, 17.5% [at 46.1 µM] for the second.

First: O=P(O)(O)OC[C@H](O)CO
Second: Cc1cccc(Cn2c(SCCO)nc3c2c(=O)n(C)c(=O)n3C)c1
The “activity change, negative = inhibition” value of the first is higher: 11.5% [at 46.1 µM] for the first, -20.3% [at 46.1 µM] for the second.

First: Cc1nc(CNS(=O)(=O)c2cccnc2)cs1
Second: Cc1ccc(S(=O)(=O)NCc2csc(C)n2)c(C)c1
The “activity change, negative = inhibition” value of the first is lower: 12.4% [at 46.1 µM] for the first, 14.9% [at 46.1 µM] for the second.

First: Cc1cccc(Cn2c(N3CCN(c4ccccc4)CC3)nc3c2c(=O)n(C)c(=O)n3C)c1
Second: CCn1c(NCCc2ccc(OC)c(OC)c2)nc2c1c(=O)n(C)c(=O)n2C
The “activity change, negative = inhibition” value of the first is lower: -27.9% [at 46.1 µM] for the first, -18.1% [at 46.1 µM] for the second.
